{
  "source": "PubChem BioAssay",
  "note": "Calls of active or inactive are those of the source. How the calls were made is not given here.",
  "data": [
    {"test": "liver-stage malaria parasite load reduction – cell-based, known kinase inhibitor set, luminescence, hepatoma host viability (AID 624392);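 further: infected cells incubated roughly two days before readout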", "conditions": "Plasmodium liver stage in hepatoma cells, luciferase luminescence, concentration not given here; liver cell % of control: measured here: host liver cell viability; parasite % of control: stronger effect = lower value", "units": {"liver cell % of control": "%"}, "values": [
      {"compound": "CC(C)C(CO)Nc1nc(NCc2ccc(S(N)(=O)=O)cc2)c2ncn(C(C)C)c2n1", "note": "(stereo not drawn)", "liver cell % of control": 95.4, "parasite % of control": "647% (inactive)"},
      {"compound": "C=CC(=O)N1CCCC(Nc2nc(Nc3ccc(N(C)C(=O)CC)cc3C)nc3nc[nH]c23)C1", "note": "(stereo not drawn)", "liver cell % of control": 105, "parasite % of control": "93.2% (inactive)"},
      {"compound": "COc1cc(NC(=O)c2cc(C)on2)cc(C(=O)Nc2cccc(C(F)(F)F)c2)c1", "liver cell % of control": 96.5, "parasite % of control": "66.6% (inactive)"},
      {"compound": "CC(C)(C)OC(=O)NC(COc1cncc(Br)c1)Cc1c[nH]c2ccccc12", "note": "(stereo not drawn)", "liver cell % of control": 95.1, "parasite % of control": "98.7% (inactive)"},
      {"compound": "Cc1cn(-c2cc(C(=O)Nc3ccc(C)c(NC(=O)N4CCNC4=O)c3)cc(C(F)(F)F)c2)cn1", "liver cell % of control": 98.1, "parasite % of control": "72.3% (inactive)"},
      {"compound": "NC1=NC(=O)C(=Cc2ccc(-c3ccc(S(N)(=O)=O)cc3)o2)S1", "parasite % of control": "97.3% (inactive)", "liver cell % of control": 104},
      {"compound": "C=CC(=O)Nc1ccc(CN2C(=O)N(c3c(Cl)c(OC)cc(OC)c3Cl)Cc3cnc(NCCCCN(CC)CC)nc32)cc1", "liver cell % of control": 96.7, "parasite % of control": "227% (inactive)"},
      {"compound": "CC(C)CC(CO)Nc1nc(N(C)c2cccc(Cl)c2)c2ncn(C(C)C)c2n1", "note": "(stereo not drawn)", "parasite % of control": "114% (inactive)", "liver cell % of control": 102},
      {"compound": "O=C(Nc1cccc(-c2csc(Nc3cccc(C(F)(F)F)c3)n2)c1)c1ccccc1", "parasite % of control": "68.7% (inactive)", "liver cell % of control": 97.7}
    ]}
  ]
}
